Inconclusive results are not listed. Values without a mark were called inactive. Activity calls are given as the source filed them. Calls come from the whole dose curve; as a rule, active = well fitted curve in the direction sought with a large enough effect; inconclusive = small, poorly fitted or top-dose-only effect, or another doubt; inactive = no such curve, though single readings can be large; an effect the other way counts as inactive or inconclusive.

For six molecules, Potency and activity, negative = inhibition results are on record in PubChem BioAssay (NCATS).

In experiment [1] the target is ATP-dependent 6-phosphofructokinase (Trypanosoma brucei brucei) (UniProt O15648). Kind of experiment: qHTS Assay to Find Inhibitors of T. brucei phosphofructokinase: hit validation (AID 492961). Note: % is set by controls: 0 for no effect and ±100 for the full control effect. A digest of the protocol:
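Luminescence from ADP-Glo reports ADP generated as T. brucei PFK (1.25 nM) phosphorylates 0.5 mM fructose-6-phosphate using 0.1 mM ATP. Reactions ran 45 min at room temperature, pH 8.0.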
In general terms: In qHTS, concentration-response curves come from the screen itself.

The nature of experiment [2]: qHTS profiling for inhibitors of Plasmodium falciparum proliferation (AID 504749).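 For activity, negative = inhibition: 0% = DMSO vehicle and full inhibition = artemisinin control.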 For all read-outs here: nearly all actives have a fitted effect of over 60% in size. Note: potency is the fitted concentration of half-maximal effect. Conditions: P. falciparum in erythrocytes, SYBR Green DNA, 72 h; for activity, negative = inhibition: at 28.7 µM (top of the series). A digest of the protocol: (§1)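 Each compound contacts P. falciparum-infected red blood cells for 72 h at 37 C; lysis buffer (Tris, EDTA, saponin, Triton X, SYBR Green I) is added and fluorescence measured next morning; values normalized to controls.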

Experiment [3] relates to 3D7. The experiment is described as above. Conditions: P. falciparum in erythrocytes, SYBR Green DNA, 72 h; series mostly up to 28.7 µM. Summed up:
as §1

Experiment [4] has as its system 7G8. The experiment is described as above. As to conditions: P. falciparum in erythrocytes, SYBR Green DNA, 72 h; series mostly up to 28.7 µM. A digest of the protocol:
as §1

The subject of experiment [5] is AS120. The description is as above. Conditions: P. falciparum in erythrocytes, SYBR Green DNA, 72 h; series mostly up to 28.7 µM. Summed up: as §1
Experiment [6] relates to ATS189. Described as above. Conditions: P. falciparum in erythrocytes, SYBR Green DNA, 72 h; series mostly up to 28.7 µM. Summed up:
as §1

Experiment [7] relates to CP185. The description is as above. As to conditions: P. falciparum in erythrocytes, SYBR Green DNA, 72 h; series mostly up to 28.7 µM. Summed up: as §1
Experiment [8] concerns CP191. The experiment is described as above. As to conditions: P. falciparum in erythrocytes, SYBR Green DNA, 72 h; series mostly up to 28.7 µM. Summed up: as §1
Experiment [9] deals with CP192. The description is as above. Conditions: P. falciparum in erythrocytes, SYBR Green DNA, 72 h; series mostly up to 28.7 µM. A digest of the protocol: as §1
The test system of experiment [10] is CP194. The experiment is described as above. As to conditions: P. falciparum in erythrocytes, SYBR Green DNA, 72 h; series mostly up to 28.7 µM. A digest of the protocol:
as §1

The test system of experiment [11] is CP201. Described as above. Conditions: P. falciparum in erythrocytes, SYBR Green DNA, 72 h; series mostly up to 28.7 µM. A digest of the protocol:
as §1

Experiment [12] has as its system CP203. The description is as above. As to conditions: P. falciparum in erythrocytes, SYBR Green DNA, 72 h; series mostly up to 28.7 µM. A digest of the protocol:
as §1

Experiment [13] has as its system CP237. Described as above. Conditions: P. falciparum in erythrocytes, SYBR Green DNA, 72 h; series mostly up to 28.7 µM. Summed up: as §1
Experiment [14] relates to CP238. The experiment is described as above. As to conditions: P. falciparum in erythrocytes, SYBR Green DNA, 72 h; series mostly up to 28.7 µM. Summed up: as §1
The subject of experiment [15] is CP247. The description is as above. Conditions: P. falciparum in erythrocytes, SYBR Green DNA, 72 h; series mostly up to 28.7 µM. A digest of the protocol:
as §1

Experiment [16] has as its system CP286. The description is as above. Conditions: P. falciparum in erythrocytes, SYBR Green DNA, 72 h; series mostly up to 28.7 µM. A digest of the protocol:
as §1

Experiment [17] relates to DFO2036. Described as above. As to conditions: P. falciparum in erythrocytes, SYBR Green DNA, 72 h; series mostly up to 28.7 µM. Summed up: as §1
Experiment [18] deals with DIV30. The description is as above. As to conditions: P. falciparum in erythrocytes, SYBR Green DNA, 72 h; series mostly up to 28.7 µM. A digest of the protocol:
as §1

The test system of experiment [19] is HB3. The experiment is described as above. As to conditions: P. falciparum in erythrocytes, SYBR Green DNA, 72 h; series mostly up to 28.7 µM. Summed up: as §1
For experiment [20], the system named is P94_40. The description is as above. Conditions: P. falciparum in erythrocytes, SYBR Green DNA, 72 h; series mostly up to 28.7 µM. A digest of the protocol: as §1

Chain of ATP-dependent 6-phosphofructokinase (Trypanosoma brucei brucei) (O15648 whole entry, looked up): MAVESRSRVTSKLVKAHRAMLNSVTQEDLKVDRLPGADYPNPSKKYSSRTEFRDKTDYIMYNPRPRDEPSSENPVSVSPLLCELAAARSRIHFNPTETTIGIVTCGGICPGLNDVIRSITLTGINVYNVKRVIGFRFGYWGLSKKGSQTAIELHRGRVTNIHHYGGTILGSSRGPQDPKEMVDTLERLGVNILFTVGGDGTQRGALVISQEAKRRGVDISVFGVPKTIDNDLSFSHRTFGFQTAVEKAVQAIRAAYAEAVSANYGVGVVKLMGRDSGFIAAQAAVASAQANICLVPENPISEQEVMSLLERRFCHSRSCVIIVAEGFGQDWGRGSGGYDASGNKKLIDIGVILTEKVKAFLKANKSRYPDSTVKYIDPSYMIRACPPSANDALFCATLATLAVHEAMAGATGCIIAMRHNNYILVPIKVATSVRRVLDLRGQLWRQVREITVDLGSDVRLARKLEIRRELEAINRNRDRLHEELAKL

For `C=C[C@H]1CN2CCC1C[C@H]2[C@H](O)c1ccnc2ccc(OC)cc12` (stereo partly specified), the Potency result in experiment [1] is “inactive”. The Potency is 141 nM (active) in experiment [2] (parasite line A); 141 nM (active) in [2] (parasite line B); 178 nM (active) in experiment [3]; 224 nM (active) in experiment [4]; 1410 nM (active) in experiment [5]; 1120 nM (active) in experiment [6]. For the same molecule, the Potency in experiment [7] is 794 nM (active); in experiment [8] it was 708 nM (active); in experiment [9], 1690 nM (active); in experiment [10] it was 1070 nM (active); in experiment [11], 2130 nM (active); in experiment [12] it was 1690 nM (active). For the same molecule, the Potency was 1260 nM (active) in experiment [13]; 1580 nM (active) in [14]; 1260 nM (active) in experiment [15]; 1000 nM (active) in [16]; 631 nM (active) in [17]; 953 nM (active) in experiment [18]. Further, the Potency was 794 nM (active) in [19] and 1000 nM (active) in experiment [20].

Consider `Nc1nc(F)nc2c1ncn2[C@@H]1O[C@H](CO)[C@@H](O)[C@H]1O`, for which the Potency entry in experiment [1], in [3], in experiment [4], in [5], in experiment [6] and in experiment [7] was “inactive” in each case. For the same molecule, the Potency result in [8], in experiment [9], in [10], in experiment [11], in [12] and in experiment [13] was “inactive” each time. Besides, the Potency result in [14], in experiment [15], in experiment [16], in experiment [17], in experiment [18] and in experiment [19] was “inactive” each time. For the same molecule, in experiment [20], the Potency result was “inactive”. The activity, negative = inhibition in [2] (parasite line A) was 9.43%; in [2] (parasite line B), 14.2%.

For the molecule `OCCOC[C@H]1O[C@H](OCCO)[C@H](OCCO)[C@@H](OCCO)[C@@H]1OCCO` (tested in a mixture with another compound), the Potency entry in experiment [1], in experiment [3], in experiment [4], in [5], in experiment [6] and in experiment [7] was “inactive” each time. The Potency result in experiment [8], in [9], in experiment [10], in experiment [11], in [12] and in experiment [13] was “inactive” each time. The Potency entry in experiment [14], in experiment [15], in [16], in experiment [17], in [18] and in experiment [19] was “inactive” throughout. In addition, the Potency entry in experiment [20] was “inactive”. Also, the activity, negative = inhibition in experiment [2] (parasite line A) was 3.32%; in [2] (parasite line B), 1.14%.

As for `CC1(C(=O)O)CCC2(C)CCC3(C)C(=CC(=O)C4C5(C)CCC(O)C(C)(C)C5CCC43C)C2C1` (stereo unspecified), the Potency result in [1], in [3], in experiment [4], in experiment [5], in experiment [6] and in experiment [7] was “inactive” in each case. Further, the Potency entry in experiment [8], in [9], in experiment [10], in experiment [11], in experiment [12] and in [13] was “inactive” each time. Also, the Potency entry in experiment [14], in experiment [15], in experiment [16], in [17], in experiment [18] and in experiment [19] was “inactive” in each case. Moreover, the Potency result in experiment [20] is “inactive”. Besides, the figures for the activity, negative = inhibition in experiment [2] (parasite line A) and in experiment [2] (parasite line B) were 8.05% and 1.81%, respectively.

In the case of `C[C@H]1[C@@H](OC(=O)CCC(=O)O)OC2OC3(C)CC[C@H]4[C@H](C)CC[C@@H]1[C@@]24OO3` (stereo partly specified), the Potency entry in experiment [1] was “inactive”. Moreover, the Potency is 4 nM (active) in [2] (parasite line A); 3.5 nM (active) in experiment [2] (parasite line B); 5 nM (active) in [3]; 1.4 nM (active) in experiment [4]; 5 nM (active) in [5]; 2.8 nM (active) in experiment [6]. Also, the Potency was 5 nM (active) in [7]; 4.5 nM (active) in [8]; 9.5 nM (active) in experiment [9]; 6 nM (active) in experiment [10]; 12 nM (active) in [11]; 5.4 nM (active) in experiment [12]. The Potency in experiment [13] was 6.3 nM (active); in experiment [14] it was 4.5 nM (active); in experiment [15], 5 nM (active); in [16] it was 10 nM (active); in experiment [17], 3.5 nM (active); in experiment [18], 4.3 nM (active). Also, the Potency in [19] is 5 nM (active); in experiment [20] it was 2.2 nM (active).

In the case of `CN1[C@@H]2CC[C@@H]1CC(OC(=O)[C@H](CO)c1ccccc1)C2` (stereo partly specified), the Potency result in [1], in experiment [3], in [4], in experiment [5], in [6] and in [7] was “inactive” throughout. Moreover, the Potency entry in experiment [8], in experiment [9], in [10], in experiment [11], in [12] and in [13] was “inactive” in each case. The Potency entry in experiment [14], in [15], in experiment [16], in experiment [17], in experiment [18] and in experiment [19] was “inactive” each time. The Potency entry in experiment [20] is “inactive”. The activity, negative = inhibition in experiment [2] (parasite line A) is 1.09%; in experiment [2] (parasite line B), 2.23%.
